In article PMC4336329 (PLoS ONE, 2015):
The campaign covered roughly 310,000 compounds. About 14,000 (4.5%) showed an effect of 50% or more. Effects have a minus sign here. The entries come from a sample that favours strong results as a whole.

Biological target: human ether-à-go-go-related gene (hERG) potassium channel (human, UniProt Q12809)
Test: primary screen, population patch clamp on CHO cells stably expressing hERG; higher = less effect of the substance
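Further: peak tail current of the secondary pulse compared with the same well before compound.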

Sequence of human ether-à-go-go-related gene (hERG) potassium channel (Q12809 whole entry, looked up): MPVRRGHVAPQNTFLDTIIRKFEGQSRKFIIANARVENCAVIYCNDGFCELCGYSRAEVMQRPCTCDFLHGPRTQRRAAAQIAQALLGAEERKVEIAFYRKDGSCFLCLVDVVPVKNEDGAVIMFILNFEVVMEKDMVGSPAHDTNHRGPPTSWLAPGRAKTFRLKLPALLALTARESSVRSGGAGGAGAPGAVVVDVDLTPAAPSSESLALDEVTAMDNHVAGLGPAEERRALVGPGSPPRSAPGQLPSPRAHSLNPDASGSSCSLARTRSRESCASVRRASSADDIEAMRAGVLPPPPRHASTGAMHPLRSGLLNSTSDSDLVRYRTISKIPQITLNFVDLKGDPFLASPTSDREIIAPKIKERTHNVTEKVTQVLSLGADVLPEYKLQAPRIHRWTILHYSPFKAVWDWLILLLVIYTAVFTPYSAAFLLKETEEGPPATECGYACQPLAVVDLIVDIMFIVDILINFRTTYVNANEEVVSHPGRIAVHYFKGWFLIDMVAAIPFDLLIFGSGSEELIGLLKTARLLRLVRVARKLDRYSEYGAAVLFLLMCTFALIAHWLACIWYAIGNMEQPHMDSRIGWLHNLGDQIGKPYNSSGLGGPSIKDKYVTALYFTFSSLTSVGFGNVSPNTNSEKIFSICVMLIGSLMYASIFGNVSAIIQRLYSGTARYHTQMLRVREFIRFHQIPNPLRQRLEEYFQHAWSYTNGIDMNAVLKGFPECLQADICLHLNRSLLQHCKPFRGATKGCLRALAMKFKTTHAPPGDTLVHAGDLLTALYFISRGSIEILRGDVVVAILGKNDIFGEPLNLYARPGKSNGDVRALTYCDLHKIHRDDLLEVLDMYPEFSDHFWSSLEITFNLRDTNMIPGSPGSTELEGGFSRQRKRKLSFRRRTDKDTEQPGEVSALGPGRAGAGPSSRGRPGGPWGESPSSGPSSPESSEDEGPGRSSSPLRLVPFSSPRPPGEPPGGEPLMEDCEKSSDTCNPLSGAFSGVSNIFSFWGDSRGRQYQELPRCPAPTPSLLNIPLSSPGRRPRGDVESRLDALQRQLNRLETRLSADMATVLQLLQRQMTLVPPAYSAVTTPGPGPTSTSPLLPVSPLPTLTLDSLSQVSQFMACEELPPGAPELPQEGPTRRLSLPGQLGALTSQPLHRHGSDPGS

Row | SMILES | hERG current change (%, negative = inhibition) at 10uM [%]
1 | Cc1noc(C)c1C(=O)NC(C)C1CCCO1 (stereo not drawn) | 3.08
2 | CC(=O)O[C@@H]1[C@H](OC(=O)CC(C)C)c2c(ccc3ccc(=O)oc23)OC1(C)C | -67.2
3 | CCC1CCCCN1C(=O)CSc1nnc(CNC(=O)COc2ccc(Cl)cc2)o1 (stereo not drawn) | -32.5
4 | CCC(=O)N1CCN(c2nnc(-c3ccccc3)c3ccccc23)CC1 | -13.5
5 | Cc1cccc(C)c1NC(=O)C1CCCN1S(=O)(=O)c1ccc(-c2ccc(=O)[nH]n2)s1 (stereo not drawn) | -68.2
6 | Cc1cc2n(n1)C(c1sccc1C)Nc1ccccc1-2 (stereo not drawn) | -15.9
7 | CN1C(=O)CN=C(c2ccc(Cl)cc2)c2cc(Cl)ccc21 | -33.8
8 | CC(=O)C1=C(O)C(=O)N(c2ccc(Br)cc2)C1c1cccc([N+](=O)[O-])c1 (stereo not drawn) | 24.5
9 | Cc1ccc(SCCN2CCN(Cc3ccccc3)CC2)cc1.O=C(O)C(=O)O | -37
10 | COC(=O)c1ccc(CSc2nnc(NC(C)C)s2)o1 | 29.8
11 | COc1ccc(N2CCN(C(=O)C3CCCN(S(=O)(=O)c4ccc(F)cc4)C3)CC2)cc1 (stereo not drawn) | -39.2
12 | CCOc1ccc(NC(=O)CN2CCN(Cc3c(F)cccc3F)CC2)cc1 | -75.3
13 | CC1CCC2(CC1)NC(=O)N(CC(=O)Nc1ccc3[nH]c(=O)[nH]c3c1)C2=O (stereo not drawn) | 0.0265
14 | COc1ccc2[nH]cc(CCNC(=O)C3CC(=O)N(c4ccc(Cl)cc4)C3)c2c1 (stereo not drawn) | -10.4
15 | O=C(COC(=O)c1ccc([N+](=O)[O-])o1)Nc1cccc(S(=O)(=O)N2CCCCC2)c1 | -56.6
16 | Cc1ccc(C)c(N2CCN(S(=O)(=O)c3ccc4c(c3)CC(=O)N4C)CC2)c1 | -19.4
17 | O=C(Nc1ccc2oc(-c3cccnc3)nc2c1)c1ccco1 | -33.2
18 | COc1ccc(Cl)cc1NC(=O)CCCN1C(=O)CCC1=O | 14.4
19 | Cc1cc(C)c2nc(SC3CCOC3=O)cc(C)c2c1 (stereo not drawn) | 4.23
20 | CCCc1cc(Nc2cccc(OC)c2)n2ncnc2n1 | -28.5
21 | O=C(c1ccco1)N1CCN(C(=S)Nc2ccc(F)cc2)CC1 | -2.5
22 | CCCCNS(=O)(=O)c1ccc(S(=O)(=O)NCc2ccncc2)cc1 | -9.06
23 | Cc1cccc(NC(=O)C2NC(=O)CC2c2ccccc2)c1C (stereo not drawn) | 1.2

Row | SMILES | hERG current change (%, negative = inhibition) at 10uM [%]
24 | COc1ccc2cc(CN(CCCN3CCOCC3)Cc3nnnn3C3CCCCC3)c(=O)[nH]c2c1 | -26.5
25 | O=C(CSc1nc2ccccc2c(=O)n1-c1ccccc1Cl)Nc1cccc(S(=O)(=O)N2CCOCC2)c1 | -6.76
26 | N#Cc1c(SCC(=O)N2CCCCC2)nsc1SCC(=O)N1CCCCC1 | 16.5
27 | COc1cc(C(=O)NC2Cc3ccccc3C2)ccc1OC1CCN(C(C)=O)CC1 | 4.22
28 | O=C1COc2ccc(-c3n[nH]c(=O)c4ccccc34)cc2N1 | -2.91
29 | CC(NC(=O)/C(=C\c1cccc([N+](=O)[O-])c1)NC(=O)c1ccco1)C(=O)O (stereo not drawn) | 39.2
30 | Cc1cc(N/N=C/c2ccccc2)nc(N)n1 | -14.5
31 | C=CCn1c(NCc2ccccc2OC)nc2ccccc21 | -18.9
32 | N#Cc1ccc(NCCc2ccccn2)c([N+](=O)[O-])c1 | -74
33 | COc1ccc(C(=O)C2CCCN(Cc3ccc(NC(C)=O)cc3)C2)cc1OC (stereo not drawn) | -21.1
34 | Cl.O=C(CN1CCCC1)Nc1ccc(OC(F)(F)F)cc1 | -41.1
35 | N#Cc1ccc(S(=O)(=O)N2CCN(CC(=O)Nc3ccccc3C(=O)NC3CC3)CC2)cc1 | -73.9
36 | COC(=O)c1ccc(OCC(O)CN2CCOCC2)cc1 (stereo not drawn) | 15
37 | CCC(=O)N1CCN(c2ccccc2NC(=O)Cc2ccccc2)CC1 | -29.1
38 | O=C(COc1ccc(-c2nnco2)cc1)Nc1c(F)cccc1F | 0.851
39 | CC(=O)N1CCN(c2ccc([N+](=O)[O-])cc2C=C2C(=O)NC(=O)NC2=O)CC1 | -56.6
40 | NNC(=O)CNc1cccc(Cl)c1 | 15.4
41 | CCc1cc(=O)oc2cc(OC(C)C(=O)NCCCn3ccnc3)ccc12 (stereo not drawn) | 9.41
42 | CCOc1ccc(OCC)c(S(=O)(=O)NCc2ccccc2)c1 | -10.1
43 | CCOC(=O)c1cnc(-n2nc(C)cc2C)nc1NCCc1ccccc1 | -51.6
44 | COc1ccc(OCCSc2nc(N)cc(=O)[nH]2)cc1 | -1.77
45 | CCn1cnc2c1c(=O)n(CC(=O)Nc1ccc(C(N)=O)cc1)c(=O)n2Cc1ccccc1 | 13.8
